Measured values: PubChem BioAssay (EPA / NIEHS)
The source made the active and inactive calls. The calls were made as follows: active = hit-call score of the fitted dose curve at least 0.9, where 1 is the maximum; inconclusive = response in the unintended direction; inactive = score below 0.9.

test system: SERPINA7 (gene 6906); experiment: CCTE_GLTED_hTBG: CCTE's human Thyroxine-binding Globulin (TBG) Inhibition Assay, Great Lakes Toxicology and Ecology Division (GLTED) Lab (AID 2284343);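 also: active chemicals lower fluorescence versus DMSO baseline by displacing probe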
Description: CCTE_GLTED_hTBG is a cell-free, single-readout assay designed to test the chemicals' ability to displace T4 from the human thyroxine-binding globulin (TBG) protein. TBG is incubated in presence of test chemical for 2 hours during which disrupting chemicals displace ANSA from the TBG protein. Results read fluorescence at 380 excitation and 475 emission.CCTE_GLTED_hTBG is the assay component measured from the CCTE_GLTED_hTBG assay. It is designed to make measurements of fluorescent polarization, using a form of binding reporter, as detected with Fluorescence signals by Fluorescence technology.Data from the assay component CCTE_GLTED_hTBG was analyzed at the assay endpoint CCTE_GLTED_hTBG in the positive analysis fitting direction relative to DMSO as the negative control and baseline of activity. Using a type of binding reporter, loss-of-signal activity can be used to understand a chemical's ability to displace T4 from thyroxine-binding globulin. To generalize the intended target to other relatable targets, this assay endpoint is annotated to the 'transporter' intended target family, where the subfamily is 'hormone carrier protein'.
Human transthyretin (TTR) assay, developed at Great Lakes Toxicology and Ecology Division (GLTED) within the EPA's Center for Computational Toxicology and Exposure (CCTE), is designed to test the chemicals' ability to displace T4 from the TTR protein. TTR (0.5uM) is incubated in presence of test chemical for 2 hours during which disrupting chemicals displace ANSA from the TTR protein. Results read fluorescence at 380 excitation and 475 emission.

SMILES	AC50
O=C1OC(c2ccc(O)cc2)(c2ccc(O)cc2)c2ccccc21	3.3 µM (active)
Cc1cc(Cc2ccc(N)c(C)c2)ccc1N	24 µM (active)
O=C(Oc1ccccc1)c1cccc(C(=O)Oc2ccccc2)c1	9.91 µM (active)
S=c1[nH]c2ccccc2s1	36.4 µM (active)
CCC(C)N(C)C(=O)c1cc2ccccc2c(-c2ccccc2Cl)n1 (stereo not given)	38.1 µM (active)
CCCCCCC(C=O)=Cc1ccccc1	21.5 µM (active)
CC(=O)CC(c1ccccc1)c1c(O)c2ccccc2oc1=O (stereo not given)	37.9 µM (active)
CCCCc1nc2cccnc2n1Cc1ccc(-c2ccccc2-c2nnn[nH]2)cc1	33.7 µM (active)
O=C1NC(=O)C(c2ccccc2)(c2ccccc2)N1	17.4 µM (active)
O=Cc1ccccc1C=O	8.72 µM (active)
Cc1ccc(C(C)(C)C)c(O)c1	26.7 µM (active)
CCCCCCCCCCCCCCOS(=O)(=O)O	27.7 µM (active)
O=C(O)c1[nH]n(-c2ccc(S(=O)(=O)O)cc2)c(=O)c1N=Nc1ccc(S(=O)(=O)O)cc1	27.1 µM (active)
Cc1c(C)c2c(c(C)c1O)CCC(C)(COc1ccc(CC3SC(=O)NC3=O)cc1)O2 (stereo not given)	8.3 µM (active)
O=C1c2c(O)cccc2Cc2cccc(O)c21	41.1 µM (active)
